The results in this text go back to PubChem BioAssay (NCI).

Test systems include HCT-15 colon; HT29 colon; SNB-19 CNS; U251 CNS; PC-3 prostate; SK-MEL-5 melanoma; UACC-62 melanoma; LOX IMVI melanoma; SK-MEL-28 melanoma; SK-MEL-2 melanoma; EKVX NSCLC; SN12C renal; UO-31 renal; TK-10 renal; ACHN renal; CAKI-1 renal; CCRF-CEM leukemia; MOLT-4 leukemia; A498 renal.
Common to all, as to experiment: NCI-60 one-dose screen, 48 h (100 = growth as untreated, 0 = no growth, -100 = all killed)
Common to all, as to settings: 10 µM unless noted

Molecules are shown by their SMILES. Compounds without any hit were thinned out: in the full panel of roughly 83,000, 20% have a hit.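 Assay: single dose, 48 h. Readout: percent growth (0 = no net growth; negative = cell death). Active: <10.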 Values without a mark were called inactive. The source made the active and inactive calls.

As for `COc1ccc(-c2[nH][nH]c(=O)c2-c2nc3ccccc3s2)cc1`, the growth in the experiment with HCT-15 colon is 95.4%; in the experiment on HT29 colon, 106%; with SNB-19 CNS, 102%; with U251 CNS it was 101%; in the experiment on PC-3 prostate, 102%; with SK-MEL-5 melanoma it was 102%. The growth in the experiment on UACC-62 melanoma was 98%; in the experiment on LOX IMVI melanoma it was 99.9%; in the experiment on SK-MEL-28 melanoma it was 112%; in the experiment with SK-MEL-2 melanoma, 104%; in the experiment with EKVX NSCLC, 99.9%; with SN12C renal, 98.4%. The growth in the experiment with UO-31 renal is 86.6%; with TK-10 renal it was 108%; in the experiment with ACHN renal, 106%; with CAKI-1 renal, 88%; in the experiment with CCRF-CEM leukemia, 99.1%; in the experiment with MOLT-4 leukemia, 102%.
As to `CCOC(=O)c1cc(C(=O)c2ccc(OC)cc2)n2ccc(/C=C/c3cc[n+](CC(=O)c4ccc(OC)cc4)cc3)cc12`, the growth in the experiment with HCT-15 colon was 85.9%; with HT29 colon, 16.5%; with SNB-19 CNS, 31.3%; in the experiment with U251 CNS, 53.5%; in the experiment on PC-3 prostate it was 64.1%; in the experiment on SK-MEL-5 melanoma, 87.8%. Also, the growth in the experiment on LOX IMVI melanoma is 25.4%; in the experiment with SK-MEL-28 melanoma, 103%; with SK-MEL-2 melanoma it was 100%; in the experiment on EKVX NSCLC, 87.8%; in the experiment with SN12C renal, 56.2%; with UO-31 renal, 72.7%. The growth in the experiment on TK-10 renal was 91.7%; in the experiment on ACHN renal, 70.2%; in the experiment with CAKI-1 renal, 81.8%; in the experiment on A498 renal it was 67.6%; in the experiment on CCRF-CEM leukemia, -22.5% (active); in the experiment with MOLT-4 leukemia, 49.8%.
With `Nc1ccccc1NC(=O)c1ccc(-n2nc(-c3ccccc3)c3ccccc32)cc1`, the growth with HCT-15 colon was 76.7%; in the experiment with HT29 colon it was 88.4%; in the experiment on SNB-19 CNS, 78.8%; in the experiment on U251 CNS it was -85.6% (active); in the experiment on PC-3 prostate, 58.6%; in the experiment with SK-MEL-5 melanoma, 82.9%. Besides, the growth in the experiment on UACC-62 melanoma was 77.5%; in the experiment on LOX IMVI melanoma, 79.7%; in the experiment with SK-MEL-28 melanoma, 99.7%; in the experiment with SK-MEL-2 melanoma it was 94.3%; with EKVX NSCLC, 89.7%; in the experiment on SN12C renal, 52.3%. In addition, the growth with UO-31 renal was -62.7% (active); in the experiment on TK-10 renal it was 94.1%; with ACHN renal it was 90.6%; with CAKI-1 renal it was 73.4%; with CCRF-CEM leukemia, 9.38% (active); in the experiment with MOLT-4 leukemia, 4.66% (active).
As for `ClC1=C(Br)C(Br)(Br)C(=C(Br)Br)C1(Br)Br`, the growth in the experiment with HCT-15 colon was 79.2%; with HT29 colon, 82.5%; in the experiment on SNB-19 CNS it was 93.9%; in the experiment with U251 CNS, 94.5%; in the experiment on PC-3 prostate it was 82.8%; in the experiment with SK-MEL-5 melanoma it was 92.6%. Further, the growth with UACC-62 melanoma is 81.2%; in the experiment on LOX IMVI melanoma, 77.9%; with SK-MEL-28 melanoma, 102%; with SK-MEL-2 melanoma it was 110%; in the experiment on EKVX NSCLC, 111%; in the experiment on SN12C renal it was 95.5%. Besides, the growth is 71.7% with UO-31 renal; 80.4% in the experiment with TK-10 renal; 78.6% in the experiment on ACHN renal; 61.3% with CAKI-1 renal; 25.1% in the experiment on CCRF-CEM leukemia; 74.5% with MOLT-4 leukemia.
In the case of `COc1ccc(/C=C2\Oc3cc(OCCCCCN4CCCCC4)ccc3C2=O)cc1OC`, the growth in the experiment with HCT-15 colon is 49.3%; in the experiment with HT29 colon, -59.2% (active); in the experiment on SNB-19 CNS it was 91%; with U251 CNS, 87%; with PC-3 prostate, 79.2%; in the experiment with SK-MEL-5 melanoma it was 66.7%. The growth with UACC-62 melanoma was 96.2%; in the experiment on LOX IMVI melanoma, 63.2%; with SK-MEL-28 melanoma, 99.4%; in the experiment with SK-MEL-2 melanoma, 92.4%; with EKVX NSCLC it was 78.7%; in the experiment on SN12C renal, 86%. Besides, the growth was 73.8% in the experiment with UO-31 renal; 82% in the experiment on TK-10 renal; 100% in the experiment with ACHN renal; 94.3% in the experiment on CAKI-1 renal; 15.2% in the experiment on CCRF-CEM leukemia; 70.2% in the experiment on MOLT-4 leukemia.
With `Oc1c(Cl)cc(Cl)c(Cl)c1CNCCNCc1c(O)c(Cl)cc(Cl)c1Cl`, the growth was 25.1% in the experiment on HCT-15 colon; 26.8% with HT29 colon; 15.9% in the experiment with SNB-19 CNS; 10.1% with U251 CNS; 44.4% in the experiment with PC-3 prostate; -1.48% (active) in the experiment with SK-MEL-5 melanoma. Besides, the growth with UACC-62 melanoma was -13.3% (active); in the experiment on LOX IMVI melanoma, 6.53% (active); with SK-MEL-28 melanoma, 21.4%; with SK-MEL-2 melanoma, 18.3%; in the experiment on EKVX NSCLC it was 22.4%; in the experiment on SN12C renal, 36.2%. In addition, the growth in the experiment with UO-31 renal is 0.579% (active); in the experiment with TK-10 renal, 39.5%; in the experiment with ACHN renal, 8.86% (active); with A498 renal, 51.3%; in the experiment on CCRF-CEM leukemia, 4.31% (active); in the experiment on MOLT-4 leukemia, 10%.
As to `O=C1c2c(c3c4cccc(F)c4[nH]c3c3ccc4ccccc4c23)C(=O)N1O`, the growth in the experiment with HCT-15 colon was 15.5%; with HT29 colon, 23.8%; with SNB-19 CNS it was 30.2%; in the experiment with U251 CNS, 26.8%; in the experiment with SK-MEL-5 melanoma, 9.72% (active); in the experiment with UACC-62 melanoma, 26.9%. Further, the growth with LOX IMVI melanoma is 18.4%; in the experiment with SK-MEL-28 melanoma it was 58.5%; with SK-MEL-2 melanoma, 51.5%; in the experiment with EKVX NSCLC it was 63.8%; in the experiment with SN12C renal, 41.5%; in the experiment with UO-31 renal it was 30.4%. The growth with TK-10 renal is 91.1%; in the experiment with ACHN renal it was 27.8%; in the experiment with CAKI-1 renal, 29.4%; in the experiment with A498 renal it was 27.2%; in the experiment with CCRF-CEM leukemia it was 7.09% (active); in the experiment with MOLT-4 leukemia it was 3.29% (active).
Consider `CCOC(=O)c1cc(C(=O)c2ccc(OC)c(OC)c2)n2c1ccc1ccccc12`, for which the growth with HCT-15 colon was 84.5%; in the experiment with HT29 colon, 103%; in the experiment on SNB-19 CNS it was 94%; in the experiment with U251 CNS, 96.2%; in the experiment on PC-3 prostate it was 81.7%; in the experiment on SK-MEL-5 melanoma, 89.8%. For the same molecule, the growth in the experiment on LOX IMVI melanoma was 85.1%; with SK-MEL-28 melanoma, 106%; in the experiment on EKVX NSCLC, 76.1%; in the experiment on SN12C renal it was 83.7%; with UO-31 renal, 58.4%; in the experiment with TK-10 renal, 154%. Moreover, the growth in the experiment with ACHN renal is 91%; in the experiment with CAKI-1 renal it was 64.6%; in the experiment with A498 renal it was 97.1%; in the experiment on CCRF-CEM leukemia, 94%; in the experiment on MOLT-4 leukemia it was 89.6%.
